Data: ChEMBL document CHEMBL1157539, “Thousands of chemical starting points for antimalarial lead identification” (Nature, 2010)
The full ranking holds about 13,000 compounds; the median of “IFI” is about 4, and the highest 2% start at about 17. For the sample, the highest values were picked, then their nearest neighbours and some compounds at random.

test: GSK_TCMDC: Inhibition Frequency Index (IFI). The number of non-kinase HTS assays where a compound showed > 50 % inhibition, expressed as a percentage of the number of such assays in which the compound was tested; type: functional

| SMILES | IFI [%] |
| --- | --- |
| CCN(CC)CCn1c(=N)n(CC(O)c2ccc(Cl)c(Cl)c2)c2ccccc21 (configuration not stated) | 6.52 |
| CCCCN(CCCC)/C(=N/c1cccc(Cl)c1Cl)Nc1ccc(C#N)cc1O | 7.14 |
| CCc1c(CCNCCCCCCNCCc2ccc(OC)c(OC)c2CC)ccc(OC)c1OC | 6.47 |
| CC1(C)N=C(N)N=C(N)C1c1ccc(Cl)c(Cl)c1 (configuration not stated) | 1.43 |
| CC(C)COc1ccc2ccccc2c1CNCCCCCCNCc1c(OCC(C)C)ccc2ccccc12 | 22.9 |
| CC(C)COc1ccc(Cl)cc1Cc1ccc(-c2nc3cc(N4CCN(C)CC4)ccc3[nH]2)o1 | 17.2 |
| CNC(=O)c1cnc(Nc2ccc(OCC(O)CN(C)C)cc2)nc1Nc1cccc(OC)c1 (configuration not stated) | 2.22 |
| O=[N+]([O-])c1ccc(C=NNc2nc3ccccc3[nH]2)cc1 | 0 |
| Cc1cc(N(C)C)nc(Nc2ccc(NS(=O)(=O)c3ccccc3)cc2)n1 | 9.62 |
| N=C(N)NC(=O)Nc1ccc(Cl)c(Cl)c1 | 1.52 |
| CC(C)CNCc1cccc(-c2ccc(CN(CCCN3CCN(C)CC3)C(=O)/C=C/c3ccccc3)cc2)c1 | 5.15 |
| CCN(CC)CCCNc1ncc2c(-c3ccc(NC(=O)Nc4cc(C(F)(F)F)ccc4F)cc3)nn(C)c2n1 | 10.8 |
| CC(C)(C)CCN1CCC(CNC(=O)c2cc(-c3cccc(C(F)(F)F)c3)cs2)C1 (configuration not stated) | 10 |
| c1ccc2c(c1)cc(CNCCCN1CCN(CCCNCc3cc4ccccc4c4ccccc34)CC1)c1ccccc12 | 19.4 |
| CN(C)Cc1ccc(-c2cc3c(-c4ccc(CN(C)C)cc4)ccnc3[nH]2)cc1 | 0 |
| O=S(=O)(Nc1cc2c(cc1OCCCN1CCCCC1)CCNCC2)c1ccc(-c2ccc(Cl)cc2)cc1 | 11.9 |
| COc1ccc(CCN(C)CCCCc2ccc(NC(=O)c3cccc4c(=O)c5cc(F)ccc5sc34)cc2)cc1OC | 10 |
| COc1ccc2c(OC)cccc2c1CNCCCCCCNCc1c(OC)ccc2c(OC)cccc12 | 13.7 |
| COC(=O)C(=C(C)C)N1C(=O)[C@@H](NC(=O)OCc2ccccc2)[C@H]1SS[C@@H]1[C@H](NC(=O)OCc2ccccc2)C(=O)N1C(C(=O)OC)=C(C)C | 4.41 |
| N#Cc1cccc(Nc2nccc(NCC(O)c3ccc(C(F)(F)F)cc3)n2)c1 (configuration not stated) | 20.4 |
| COc1cc2nc(-c3ccc(Br)cc3)cc(N)c2cc1OC | 11.1 |
| CCn1c(-c2nonc2N)nc2c(-c3cccc(NC(=O)NC45CC6CC(CC(C6)C4)C5)c3)ncc(OCCCN)c21 | 16.7 |
| Cc1cccc(NC(=O)NCc2ccccc2)n1 | 0.78 |

| SMILES | IFI [%] |
| --- | --- |
| Cc1[nH]c(C)c(-c2ccc(-c3ccc(Cl)cc3)nc2)c(=O)c1Cl | 0.92 |
| O=S(=O)(NCCN1CCCC1)c1ccc(-c2cccc(CNCc3ccc(F)cc3)c2)s1 | 9.65 |
| COc1ccc2nccc([C@@H](O)CN3CCC(NCc4ccc5nc[nH]c(=O)c5c4)CC3)c2c1 | 0 |
| Cc1cccc2nc(-c3ccc(-c4ccc(NC(=O)Nc5ccsc5)cc4)cc3)[nH]c12 | 8 |
| O=C(Nc1cccc(C(F)(F)F)c1)Nc1ccc(Cl)c(Cl)c1 | 16.1 |
| CC(C)(C)c1cc([N+](=O)[O-])cc(C(=O)Nc2ccccc2C(F)(F)F)c1O | 22.7 |
| C=CCNS(=O)(=O)c1ccc(NC(=O)C(C)Oc2ccc([N+](=O)[O-])cc2)cc1 (configuration not stated) | 14.8 |
| CCN(CC)CCOc1ccc(N(Cc2ccc(C(C)(C)C)cc2)C(=O)c2ccc(Cc3ccccc3)cc2)cc1OC | 5.84 |
| COc1ccc2c(CNCCCCCCNCc3c(OC)ccc4cc(OC)ccc34)c(OC)ccc2c1 | 7.38 |
| Clc1ccc(OCCC2CCN(CCCCCCCN3CCC(CCOc4ccc(Cl)c(Cl)c4)CC3)CC2)cc1Cl | 18.6 |
| CC(C)(C)c1cc(Cl)cc(C(=O)Nc2cc([N+](=O)[O-])ccc2Cl)c1O | 13.7 |
| O=C1c2cc(I)ccc2SC1c1ccccc1 (configuration not stated) | 1.43 |
| Cc1cc(N[C@@H](Cc2ccccc2)C(=O)NCc2cccc(F)c2)nc(NCCc2ccc(F)cc2)n1 | 9.09 |
| O=C(Oc1ccc(C2CNCCc3c2cc(OC(=O)c2ccc(O)cc2)c(OC(=O)c2ccc(O)cc2)c3Cl)cc1)c1ccc(O)cc1 (configuration not stated) | 5.07 |
| CCn1c(Sc2ccc([N+](=O)[O-])c(C#N)c2)nnc1-c1ccc(Cl)cc1 | 3.4 |
| O=C(NC1CCC(N2CCC(c3ccccc3C(F)(F)F)CC2)CC1)c1cc2ccccc2[nH]1 (configuration not stated) | 10.4 |
| CCc1cn(CCc2ccccc2)c2ccc(C(=O)N[C@@H](Cc3ccccc3)[C@H](O)CNC(C)(C)CCCC(C)C)cc12 | 8.7 |
| Cc1cc(NCCc2ccccc2)nc(NC(=N)Nc2ccc(Cl)cc2)n1 | 3.82 |
| c1ccc2c(NCCCCCCCCNc3ccnc4ccccc34)ccnc2c1 | 8.27 |
| Cc1cc([N+](=O)[O-])ccc1NC(=O)Nc1cccc(C(F)(F)F)c1 | 7.89 |
| O=C(Nc1cccc(C(F)(F)F)c1)Nc1ccc(F)c([N+](=O)[O-])c1 | 15.8 |
| CCCCN(CCCC)CCCCNc1c2ccc(Cl)cc2nc2ccc(OC)cc12 | 6.87 |
| O=S(=O)(c1c(Cl)cc(Cl)cc1Cl)N1CCCCC(c2ccc(C(F)(F)F)cc2)=N1 | 1.5 |

| SMILES | IFI [%] |
| --- | --- |
| OC1=C2C(=Nc3ccccc3SC2c2cccs2)c2ccccc21 (configuration not stated) | 3.5 |
| Cc1cccc(Nc2nccc(Nc3cccc(C(=O)NCCN4CCOCC4)c3)n2)c1 | 0 |
| CC(CN(C)C)C(=O)Nc1ccc(-c2ccc(-c3nc4cc(C(F)(F)F)ccc4[nH]3)cc2)cc1 (configuration not stated) | 3.6 |
| CCOC(=O)C(NC(=O)c1ccc([N+](=O)[O-])o1)C(C)C (configuration not stated) | 1.41 |
| Cc1cc(N[C@@H](Cc2ccccc2)C(=O)NCCc2ccccc2)nc(NCCOc2ccccc2)n1 | 7.5 |
| CCSc1ccc(C)cc1CON1C(N)=NC(N)=NC1(C)C | 6.34 |
| O=C(NCCOc1ccccc1)[C@H](Cc1ccccc1)Nc1ccnc(NCC2CCCCC2)n1 | 20 |
| O=[N+]([O-])c1ccc2nccnc2c1 | 1.44 |
| CCc1c(C(=O)NC2CCC(N3CCC(c4ccccc4C)CC3)CC2)[nH]c2ccc(Br)cc12 (configuration not stated) | 15.8 |
| COc1ccc(NS(=O)(=O)c2ccc(C(=O)Nc3ccc(OC(F)(F)F)cc3)cc2)cc1N1CCN(CC2CC2)CC1 | 8.49 |
| CN1CCN(CC2(Nc3nccc(NCCc4cn(C)c5ccccc45)n3)CCCCC2)CC1 | 14.3 |
| CC(=NNC(=N)N)c1ccc2c(c1)Cc1ccccc1-2 | 7.19 |
| Nc1c(I)cc(C(=O)Nc2ccc3nc4c(c(N)c3c2)CCCC4)cc1I | 22.8 |
| CCC[C@@H]([C@@H](CC1CCCCC1)C(=O)N[C@H](C(=O)Nc1nccc(N)n1)C(C)(C)C)N(O)C=O | 2.86 |
| O=C(Nc1ccccc1Cc1ccccc1)c1ccccc1C(F)(F)F | 0.78 |
| Fc1ccc2[nH]c3c(NCCCN4CCOCC4)ncnc3c2c1 | 0 |
| Cc1cc(NCCC(=O)Nc2ccccc2)nc(NCCOc2ccccc2)n1 | 4.88 |
| NC1=NC2(CCCCC2)N(OCCCCCCN2C(=O)c3ccccc3C2=O)C(N)=N1 | 1.43 |
| CCCCOc1ccc(-c2nc3ccccc3[nH]2)cc1 | 2.14 |
| O=C(Nc1ccc(OC(F)(F)F)cc1)Nc1ccc([N+](=O)[O-])cc1 | 20.1 |
| OC(c1cc(C(F)(F)F)nc2c(F)cccc12)C1CCCCN1 (configuration not stated) | 0 |
| CN(Cc1cccc(F)c1)C1CCN(c2cc(NC(=O)c3ccc(F)cc3)ccn2)CC1 | 0 |
| CCN(CC)CCN(Cc1ccc(-c2ccc(C(F)(F)F)cc2)cc1)C(=O)Cn1c(SCc2ccc(F)cc2)cc(=O)c2ccccc21 | 7.64 |

| SMILES | IFI [%] |
| --- | --- |
| O=C(Nc1cccc(C(F)(F)F)c1)c1cccc2nc(C(F)(F)F)[nH]c12 | 16.4 |
| O=c1c(NCCCN(Cc2ccc(F)cc2)c2ccccn2)c(NCc2ccncc2)c1=O | 0.7 |
| C=CCN(C(=O)c1ccc(Cl)c([N+](=O)[O-])c1)c1nc(-c2ccccc2)cs1 | 3.39 |
| FC(F)(F)c1cccc(CCNc2nccc(NCc3ccccc3Cl)n2)c1 | 8 |
| COc1c(OC)c(OC)c2ccccc2c1CNCCCCCCNCc1c(OC)c(OC)c(OC)c2ccccc12 | 14.8 |
| COc1cc(NC(=O)Nc2ccc([N+](=O)[O-])cc2OC)c(OC)cc1Cl | 1.83 |
| COc1ccc(-c2ccccc2OCCCNc2nc(NCCc3ccc(O)cc3)nc(N3CCNCC3)n2)cc1 | 13.8 |
| CCOC(=O)c1ccc(-c2cnc(N)c(-c3nc4cccc(C)c4[nH]3)c2)cc1 | 0.69 |
| CCC(C)c1ccc(Nc2nc(C)cc(N(CC)CCCN3CCCCC3)n2)cc1 (configuration not stated) | 19.5 |
| COc1ccc(CNCCc2cccs2)cc1-c1cccc(S(=O)(=O)NCCN2CCCC2)c1 | 9.8 |
| CCn1c(-c2nonc2N)nc2c(-c3cccc(NC(=O)Nc4cccc(Cl)c4)c3)ncc(OCCCN)c21 | 17.6 |
| Cc1ccc(NC(=O)Nc2ccccc2F)cc1-c1ccc(C(=O)Nc2ccncc2)cc1 | 26.4 |
| O=C(Nc1ccc(C(F)(F)F)cc1)NC1CCN(CCCCCNC(=O)C2CC2c2ccc(Cl)c(Cl)c2)CC1 (configuration not stated) | 11.1 |
| Cc1ccc(OCC2CCN(c3ncc(C(=O)NC4CC4)cc3Cl)CC2)cc1 | 0 |
| Cc1ccc(NC(=N)Nc2ncccc2OCc2c(F)cccc2Cl)cc1 | 22 |
| COc1ccc(CNC2Cc3ccccc3C2)cc1-c1ccc(S(=O)(=O)NCc2ccccc2)s1 | 12.3 |
| Cc1ccc(/C=C/C(=O)NC2CCC(N3CCC(c4ccccc4C)CC3)CC2)cc1C (configuration not stated) | 15 |
| O=C(Oc1ccc(Cl)cc1C(=O)Nc1ccc([N+](=O)[O-])cc1Cl)c1ccccc1 | 22.4 |
| Cn1ncc2ccc(Nc3nccc(-c4ccc5c(c4)c(N)nn5C)n3)cc21 | 17.8 |
| O=C(NCCCCN1CCC(c2ccc3c(c2OCCN2CCCC2=O)CCCC3)CC1)c1ccc(-c2ccc(C(F)(F)F)cc2)cc1 | 9.65 |
| CCOC(=O)c1ccc(NC(=O)N(Cc2ccc(-c3ccc(CN4CCNCC4)cc3)cc2)C2CCN(Cc3ccccc3)CC2)cc1 | 7.64 |
| CN(C)CCn1c(=N)n(CC(O)c2ccc(Cl)c(Cl)c2)c2ccccc21 (configuration not stated) | 2.21 |
| CN1CCN(c2nsc3ccc(-c4ccc(OCCN5CCCC5)cc4)cc23)CC1 | 12.2 |
